Source: PubChem
Hits are enriched below; roughly 1.2% of the tested compounds scored in any of these assays.
L929 necroptosis: inhibitors of zVAD-triggered necroptosis, primary screen, L929 cells | L929 zVAD necroptosis rescue, ATP luminescence, 24 h; with zVAD 60 µM | viability rescue, % at 10 µM | actives 0.38% (n = 220,000) | AID 1377, 2008;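 active means activation, scaled between plate controls, above about 75%, limit read from the data; inactive means activation under that limit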
eIF4E 4G PPI: eIF4E–eIF4G protein interaction inhibitors, primary screen, biochemical, uHTS, TR-FRET, eIF4GI fragment; actives 0.37% (n = 220,000); inhibition, % at 21.7 µM; TR-FRET eIF4E-eIF4GI(517-606) binding, 2 h;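 active means inhibition above about 30%, limit read from the data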
Target sequence (P63073 whole entry, looked up, the tested form may be a part): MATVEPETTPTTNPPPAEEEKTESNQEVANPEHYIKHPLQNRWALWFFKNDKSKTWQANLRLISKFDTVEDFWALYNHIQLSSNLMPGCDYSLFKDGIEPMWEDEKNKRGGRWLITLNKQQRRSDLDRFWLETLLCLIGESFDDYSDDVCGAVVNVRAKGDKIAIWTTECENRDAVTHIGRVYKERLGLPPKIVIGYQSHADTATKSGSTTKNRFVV
Target sequence (Q04637 whole entry, looked up, the tested form may be a part): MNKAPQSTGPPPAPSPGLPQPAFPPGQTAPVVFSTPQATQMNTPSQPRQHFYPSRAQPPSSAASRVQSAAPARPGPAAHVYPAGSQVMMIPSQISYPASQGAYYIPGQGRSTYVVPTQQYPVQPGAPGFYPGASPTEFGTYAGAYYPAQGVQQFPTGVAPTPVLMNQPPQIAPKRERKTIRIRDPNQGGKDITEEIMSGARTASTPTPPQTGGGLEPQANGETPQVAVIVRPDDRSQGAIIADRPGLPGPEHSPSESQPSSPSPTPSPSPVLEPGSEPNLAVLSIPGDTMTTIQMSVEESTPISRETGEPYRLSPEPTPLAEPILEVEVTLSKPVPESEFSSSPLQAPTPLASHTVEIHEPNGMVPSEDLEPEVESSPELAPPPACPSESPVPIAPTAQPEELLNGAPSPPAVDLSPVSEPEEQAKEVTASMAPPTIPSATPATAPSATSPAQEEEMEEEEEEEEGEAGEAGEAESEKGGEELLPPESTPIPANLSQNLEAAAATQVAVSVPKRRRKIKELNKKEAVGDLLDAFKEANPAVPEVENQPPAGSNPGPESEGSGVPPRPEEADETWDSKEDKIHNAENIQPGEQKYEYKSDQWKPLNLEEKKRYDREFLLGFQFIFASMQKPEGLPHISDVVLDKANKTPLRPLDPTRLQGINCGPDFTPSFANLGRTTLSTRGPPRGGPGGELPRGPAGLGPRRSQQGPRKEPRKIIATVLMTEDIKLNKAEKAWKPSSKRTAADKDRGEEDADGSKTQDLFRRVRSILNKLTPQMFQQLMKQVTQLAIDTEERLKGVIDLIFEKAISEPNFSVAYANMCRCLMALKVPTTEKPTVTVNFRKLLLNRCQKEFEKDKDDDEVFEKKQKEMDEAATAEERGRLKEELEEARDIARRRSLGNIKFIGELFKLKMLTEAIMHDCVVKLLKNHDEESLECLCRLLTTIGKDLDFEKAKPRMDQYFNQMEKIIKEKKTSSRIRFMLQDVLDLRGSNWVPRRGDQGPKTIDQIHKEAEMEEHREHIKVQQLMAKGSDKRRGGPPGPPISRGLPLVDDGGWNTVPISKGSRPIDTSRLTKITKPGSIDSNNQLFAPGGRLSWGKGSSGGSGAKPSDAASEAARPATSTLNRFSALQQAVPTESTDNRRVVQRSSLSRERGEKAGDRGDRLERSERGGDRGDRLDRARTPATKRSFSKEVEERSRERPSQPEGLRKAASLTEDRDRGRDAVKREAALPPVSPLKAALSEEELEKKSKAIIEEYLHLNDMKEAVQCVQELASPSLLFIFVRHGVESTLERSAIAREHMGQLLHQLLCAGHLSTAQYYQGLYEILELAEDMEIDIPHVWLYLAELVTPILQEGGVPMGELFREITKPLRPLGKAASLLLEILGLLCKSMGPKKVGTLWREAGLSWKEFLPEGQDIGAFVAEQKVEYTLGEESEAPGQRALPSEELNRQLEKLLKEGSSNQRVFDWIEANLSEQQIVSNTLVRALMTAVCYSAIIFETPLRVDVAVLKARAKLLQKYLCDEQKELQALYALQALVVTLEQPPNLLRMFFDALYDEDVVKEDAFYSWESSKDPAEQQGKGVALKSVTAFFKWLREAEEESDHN
TNF death inh: inhibitors of TNF-alpha triggered necroptosis, primary screen, cell-based, Jurkat FADD-/-, single concentration. Jurkat FADD-/- TNF necroptosis rescue, ATP luminescence, 24 h; 0 = TNF only, 100 = no-TNF cells. actives 0.068% (n = 220,000). activation (protection from cell death), % at 10 µM. AID 463075, 2010;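 active means activation, meaning protection from cell death, of at least 50% relative to plate controls; inactive means activation below 50%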;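 further: necroptosis triggered by 40 ng/mL TNF-alpha added together with compound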
EBV gp42 inh: Epstein-Barr virus gp42 inhibitors, primary screen, biochemical, uHTS, fluorescence polarization. inhibition, % (tested at 21.74 µM). Glycoprotein 42 (Epstein-Barr virus (strain AG876)), Q1HVG2. actives 0.42% (n = 220,000). AID 1085, 2008. Fluorescence polarization binding assay, mP read-out; in the data active means inhibition above about 50%
Numbers stand for hits; . = inactive; / = no result shown; [ ] = dose if it differs, or a comment.

SMILES | L929 necroptosis | eIF4E 4G PPI | TNF death inh | EBV gp42 inh
CCc1cccc2cc3c(N)c(C(=O)Nc4ccc(S(=O)(=O)N5CCCC5)cc4)sc3nc12 | . | . | . | 81
COc1ccc(N=Cc2cc(Cc3ccccc3Cl)cc([N+](=O)[O-])c2O)cc1OC | . | . | . | 104
COc1ccc(NC(=O)Nc2nnc(-c3ccncc3)s2)cc1 | . | . | . | .
O=c1c2c([N+](=O)[O-])cc([N+](=O)[O-])cc2sn1-c1ccc(Br)cc1 | . | 33[fluorescence artefact?] | . | .
COCCn1c(-c2ccc(Br)cc2)nc2oc3cc(OC)ccc3c(=O)c2c1=O | . | . | . | .
O=C(COc1cccc(-n2cnnn2)c1)Nc1ccccc1 | . | . | . | .
Cc1ccc(C)n1-c1ccc(C(=O)N/N=C/c2ccncc2)cc1 | . | . | . | .
N#C/C(=C(/O)COC(=O)c1ccc(Cl)c(S(=O)(=O)N2CCOCC2)c1)c1nc2ccccc2[nH]1 | . | . | . | .
Nc1nc(N)c(N=Nc2ccc(S(N)(=O)=O)cc2)c(=O)[nH]1 | . | . | . | .
CCOc1cc(/C=N/NC(=O)CCn2nc(C)cc2C)ccc1O | . | . | . | .
CCN(CC)C(=O)COC(=O)c1cc(-c2ccco2)nc2ccccc12 | . | 34 | . | 52
N#CC1=C(N)OC2=C(CCc3ccccc32)C1c1ccccc1 (stereo unspecified) | . | . | . | .
CC(C)c1ccc(C(=O)NCc2ccc(Cl)cc2)cc1 | . | 30.7[fluorescence artefact?] | . | .
CC(C)NCC(=O)Nc1c2c(nc3ccccc13)CCC2 | . | 31 | . | .
CCCCCC#CCC#CCC#CCC#CCCCC(=O)O | . | 36 | . | .
O=C(NCCc1cccs1)C1CC(c2ccccc2F)=NO1 (stereo unspecified) | . | . | . | .
O=C(/C=C/c1cn(CC(O)CN2CCOCC2)c2ccccc12)c1cccs1 (stereo unspecified) | . | . | . | .
CSc1nc2sc3c(c2c(=O)[nH]1)CCCC3 | . | . | . | .
COc1ccc(NC(=O)c2ccc(-c3nn(C)c(=O)c4ccccc34)cc2)cc1 | . | . | . | .
Cc1oc(S(=O)(=O)N2CCOCC2)cc1C(=O)Nc1ccc(Cl)cc1 | . | . | . | .
CCSc1nc2sc3c(c2c(=O)[nH]1)CCCC3 | . | . | . | 66
CC(=O)Nc1ccc(/C=N/NC(=O)c2cc(-c3ccco3)nc3ccccc23)cc1 | . | . | . | .
CCN(CC)c1ccc(C=C2C(=O)OC3(CCCCC3)OC2=O)cc1 | . | . | . | .
COC(=O)c1c(C)[nH]c(C=O)c1-c1ccccc1 | . | . | . | .
Cc1cc(=O)oc(C)c1C(=O)Nc1ccc2ncccc2c1 | . | . | . | 72
SMILES | L929 necroptosis | eIF4E 4G PPI | TNF death inh | EBV gp42 inh
O=C(Nc1nccs1)C(c1ccccc1)N1CCCC1 (stereo unspecified) | . | . | . | 65
COc1ccc(NC(=O)CSc2nc3c(c(-c4cccs4)c2C#N)CN(C)CC3)cc1OC | . | . | . | 57
O=C(c1ccc(Cl)cc1)c1c[nH]c(C(=O)NNc2ccccc2)c1 | . | . | . | .
O=C(Nc1cccc2ccccc12)N1N=CCC1c1ccccc1 (stereo unspecified) | . | . | 64.4 | .
COc1ccc(-c2cc(C(F)(F)F)c3c(n2)sc2c(O)cc(=O)[nH]c23)c(OC)c1 | . | . | . | 68
COc1ccc(C(=O)NNC(=O)Cc2ccc(Cl)cc2)cc1 | . | . | . | .
O=C(O)c1ccccc1C1=Nc2ccc(O)cc2Oc2cc(O)ccc21 | . | . | . | 84
Fc1cccc(Cl)c1CNn1cn[nH]c1=S | . | . | . | .
COc1ccccc1N(Cc1cc(=O)[nH]c2ccccc12)C(=O)c1ccccc1 | . | 58 | . | .
O=C(Nc1ccc(CN2CCCCC2)cc1)c1sc2ccccc2c1Cl | . | . | . | .
CN1CCN(C(=O)CCNC(=O)Cn2ccc3ccccc3c2=O)CC1 | . | . | . | .
Cc1[nH]nc2c1C(c1ccsc1)C1=C(CC(C)(C)CC1=O)N2 (stereo unspecified) | . | . | . | .
CCCCCCOC(=O)C(C#N)c1nc2ccccc2nc1N1CCOCC1 (stereo unspecified) | . | . | . | 99.3
COc1ccc2[nH]c3c(C)c4ccncc4c(C)c3c2c1 | . | 33 | . | .
CC(=O)Nc1ccc2c(c1)n(C)c(=O)n2C | . | . | . | .
NNc1nc2sc3c(c2c(=O)n1Cc1ccccc1)CCC3 | . | . | 90 | .
c1csc(Cc2nc3ccccc3[nH]2)c1 | . | . | 65 | .
C=CCN1CC(C(=O)N2CCC(Cc3ccc(Cl)cc3)(C(=O)OCC)CC2)CC1=O (stereo unspecified) | . | . | . | .
CCOc1cccc(C(=O)NC(=S)Nc2ccc(Cl)cc2C(=O)O)c1 | . | . | . | .
CCOC(=O)C(NCc1ccco1)(NC(=O)c1ccc(OC)cc1)C(F)(F)F (stereo unspecified) | . | . | . | 118
COc1ccc(NC(=O)NC(=O)c2cc(OCC(F)(F)F)ccc2OCC(F)(F)F)cc1 | . | . | . | 73.6
O=C(NC1CCCC1)c1cnc2n(c1=O)CCS2 | . | 95[fluorescence artefact?] | . | .
COc1cccc(NC(=O)COC(=O)CC(NC(N)=O)c2ccc(Cl)cc2)c1 (stereo unspecified) | . | . | . | .
O=C(O)COn1c(-c2ccccc2)nc2ccc([N+](=O)[O-])cc21 | . | . | . | 73
CCCCCOc1ccc(NC(=O)CSc2cccc3cccnc23)cc1 | . | . | . | .
SMILES | L929 necroptosis | eIF4E 4G PPI | TNF death inh | EBV gp42 inh
O=C(NCc1ccccc1)c1ccc(Cl)cc1 | . | . | . | .
CCn1cc(C(=O)OCC(=O)c2cc(C)n(-c3ccc(OC(F)F)cc3)c2C)c(=O)c2ccc(C)nc21 | . | 45[fluorescence artefact?] | . | .
CC(CS(=O)(=O)c1ccc2ccccc2c1)N1CCN(C2CCCCC2)CC1 (stereo unspecified) | . | / | . | /
CC(C)(C)c1c(Cl)c(O)c(-c2ccccc2)c(=O)n1-c1ccccc1 | . | 33 | . | .
CC(=O)NCC1(O)CCCC(C)C1 (stereo unspecified) | . | . | . | .
O=C(Cn1cnc2scc(-c3cccc([N+](=O)[O-])c3)c2c1=O)NCc1ccco1 | . | . | . | 66.2
N#CC1=C(N)Oc2ccc3ccc(O)cc3c2C1c1ccsc1 (stereo unspecified) | . | . | . | 161
